Assay [1] can be described thus: Nuclear factor erythroid 2-related factor 2/antioxidant responsive element (Nrf2/ARE) small molecule agonists: qHTS cell viability counter screen in human keratinocytes (AID 1919968; active means well fitted curve in the direction sought with a large enough effect in the repeat runs; an effect the other way counts as inactive or inconclusive; further: nearly all actives have a fitted effect of over 55% in size; further: potency means the concentration at half of the fitted maximal effect). In outline: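 Viability counter-screen: KeratinoSens reporter cells, DMSO-delivered compounds, 23 h at 37 C, CellTiter-Fluor fluorescence.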
Assay [2] can be described thus: Nuclear factor erythroid 2-related factor 2/antioxidant responsive element (Nrf2/ARE) small molecule agonists: luciferase reporter gene qHTS assay in human keratinocytes (AID 1919969). Further: nearly all actives have a fitted effect of over 35% in size. A general note: In a reporter assay the amount or activity of a reporter protein is the signal.
For assay [3], the target named is Gonadotropin-releasing hormone receptor (Homo sapiens) (UniProt P30968). Kind of assay: Human gonadotropin-releasing hormone receptor (GnRHR) small molecule agonists, calcium flux assay in GnRHR-HEK293 cells (AID 1920063). Further: nearly all actives have a fitted effect of over 35% in size. A digest of the protocol: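 Tox21-format agonist screen using human GnRHR-expressing HEK293 cells and a fluorescent calcium dye; kinetic 3-min fluorescence reading after compound addition, 15-point concentration series run in triplicate.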
For orientation: Calcium assays in cells follow changes in intracellular calcium, usually with a dye or a luminescent sensor.

For assay [4], the target named is KiSS-1 receptor (Homo sapiens) (UniProt Q969F8). The experiment in a line: Human kisspeptin (KISS1R) small molecule agonists, calcium flux assay in KISS1R-HEK293 cells (AID 1920064; active means well fitted curve in the direction sought with a large enough effect in the repeat runs; an effect the other way counts as inactive or inconclusive). In outline: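 Intracellular calcium mobilization in KISS1R-HEK293 cells was recorded by fluorescence (Ex/Em 480/540) for 3 min following compound addition to cells pre-loaded 1 h with calcium dye.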

Assay [5] in a line: G protein-coupled receptor (GPCR) small molecule agonists, calcium flux assay: HEK293 wild type cell line counter screen (AID 1920065). In outline: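 In this agonist-mode screen, ATP is the positive control and DMSO the vehicle. Cells grow 18 h before a 1 h dye incubation at 37 C; signal is taken at Ex/Em 480/540 over 3 min.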
The nature of assay [6]: p53 small molecule agonists, cell-based qHTS assay with rat liver microsomes (AID 1963578). Further: potency means the concentration at half of the fitted maximal effect. A digest of the protocol: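 Agonist mode in p53RE-bla reporter cells, with compounds co-incubated 16 h at 37 C alongside 0.5 mg/mL rat liver microsomes and 0.5 mg/mL NADPH (final), followed by a 2 h LiveBLAzer detection step.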
Assay [7] can be described thus: p53 small molecule agonists, cell-based qHTS assay with human liver microsomes: qHTS cell viability counter screen (AID 1963579). Further: nearly all actives have a fitted effect of over 45% in size. A digest of the protocol: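 Metabolically activated exposure: compounds, human liver microsomes and NADPH (0.5 mg/mL final apiece) were added to p53RE-bla cells seeded 5 h earlier, left 16 h at 37 C, and then assessed for viability by CellTiter-Glo luminescence.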
Background: Quantitative high-throughput screening tests each substance at several concentrations.

Assay [8] can be described thus: p53 small molecule agonists, cell-based qHTS assay with rat liver microsomes: qHTS cell viability counter screen (AID 1963580). Further: nearly all actives have a fitted effect of over 45% in size. Further: potency means the concentration at half of the fitted maximal effect. In outline: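 p53RE-bla HCT-116 cells were exposed 16 h at 37 C to compounds with rat liver microsomes (0.5 mg/mL) and NADPH (0.5 mg/mL). Viability was measured in the same wells as ATP content by CellTiter-Glo luminescence.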
The nature of assay [9]: p53 small molecule agonists, cell-based qHTS assay (AID 1963582; active means well fitted activation curve with a large enough effect in the signal ratio in the repeat runs, not every such curve was filed as active; the % refers to the signal ratio; further: potency means the concentration at half of the fitted maximal effect). A digest of the protocol: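 Agonist activity was scored from beta-lactamase FRET fluorescence in p53RE-bla cells treated 16 h at 37 C with compounds in DMSO, substrate incubation being 2 h at room temperature.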
The target in assay [10] is 5-hydroxytryptamine receptor 2A (Homo sapiens) (UniProt P28223). Kind of assay: 5-hydroxytryptamine receptor 2A (HTR2A) small molecule agonists, cell-based qHTS assay (AID 1963587). Further: nearly all actives have a fitted effect of over 30% in size. In outline:
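CHO cells stably expressing human HTR2A, plated 18 h, loaded with calcium dye 1 h at 37 C. Agonist mode: compounds added and intracellular calcium fluorescence recorded kinetically for 2 min at 1 sec intervals.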

In assay [11] the target is Muscarinic acetylcholine receptor M1 (Homo sapiens) (UniProt P11229). Kind of assay: Cholinergic receptor muscarinic 1 (CHRM1) small molecule antagonists, cell-based qHTS assay (AID 1963588). Further: nearly all actives have a fitted effect of over 40% in size. Further: potency means the concentration at half of the fitted maximal effect. A digest of the protocol: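 CHRM1-CHO calcium-flux assay, antagonist mode. Cells were seeded 18 h, dye-loaded 1 h at 37 C and given compound for 5 min at RT, then acetylcholine was added at 50nM. FDSS fluorescence was read 3 min; 15 concentrations, three runs.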

For assay [12] the target is unchanged. The experiment in a line: Cholinergic receptor muscarinic 1 (CHRM1) small molecule agonists, cell-based qHTS assay (AID 1963589). Further: nearly all actives have a fitted effect of over 35% in size. A digest of the protocol: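 Stable CHRM1-CHO cells (human receptor) were incubated 18 h, dye-loaded for 1 h at 37 C and exposed to test compounds for agonist activity, with calcium-dependent fluorescence followed kinetically.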

Assay [13] is described as follows: cAMP Responsive Elements (CRE) small molecule agonists, cell-based qHTS assay (AID 1963590). A digest of the protocol:
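FRET-based beta-lactamase readout (LiveBLAzer B/G, 2 h RT) quantified CRE activation in HEK 293T CRE-bla cells after 3 h treatment with DMSO-dissolved compounds.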

Assay [14] is described as follows: cAMP Responsive Elements (CRE) small molecule antagonists, cell-based qHTS assay (AID 1963591; active means well fitted inhibition curve with a large enough effect in the signal ratio in the repeat runs, not every such curve was filed as active; the % refers to the signal ratio). A digest of the protocol:
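qHTS in CRE-bla HEK 293T cells: compound in DMSO, then 0.25 uM NKH477 (final), 3 h at 37 °C/5% CO2; beta-lactamase FRET read-out after 2 h substrate incubation.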

Assay [15] addresses Beta-2 adrenergic receptor (Homo sapiens) (UniProt P07550). Kind of assay: Adrenergic beta2 receptor (ADRB2) small molecule antagonists, cell-based qHTS assay (AID 1963592). Further: series mostly up to about 92 µM; nearly all actives have a fitted effect of over 50% in size. A digest of the protocol:
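Cells (CHO, stable ADRB2 overexpression) incubated 18-20hr at 37C; compounds added from DMSO; agonist mix (1nM isoproterenol, 100uM IBMX, 25uM Ro-20-1724) added; 0.5hr RT; d2-cAMP and anti-cAMP-cryptate added; 1hr RT; 665/615 nm read.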

Assay [16] has as its target D(2) dopamine receptor (Homo sapiens) (UniProt P14416). The experiment in a line: Dopamine D2 receptor (DRD2) small molecule agonists, cell-based qHTS assay (AID 1963594). Further: nearly all actives have a fitted effect of over 35% in size. A digest of the protocol:
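HEK293 cells stably expressing human DRD2, pre-treated with PDE inhibitor Ro20-1724 (0.1 mM final) and compound 10 min at room temperature, then stimulated with NKH477 (200nM […]) for 30 min. cAMP read by HTRF (665/620 nm).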

For assay [17] the target is unchanged. Kind of assay: Dopamine D2 receptor (DRD2) small molecule antagonists, cell-based qHTS assay (AID 1963595; active means well fitted inhibition curve with a large enough effect in the signal ratio in the repeat runs, with a control signal flat; the % refers to the signal ratio). A digest of the protocol:
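Stable D2 receptor HEK293 line, 24 h after seeding. Compound preincubated 10 min, then quinpirole (12 nM) with forskolin analogue NKH477 (200 nM), 30 min, room temperature. Detection by time-resolved FRET of cAMP.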

Assay [18] deals with 5-hydroxytryptamine receptor 2A (Homo sapiens) (UniProt P28223). Kind of assay: 5-hydroxytryptamine receptor 2A (HTR2A) small molecule antagonists, cell-based qHTS assay (AID 1963586). Further: nearly all actives have a fitted effect of over 45% in size. In outline: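 Antagonist-mode intracellular calcium assay: DOI (4 nM) added after 5 min compound pre-incubation at room temperature to dye-loaded HTR2A-CHO cells. Fluorescence followed for 3 min, sampled every second.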

Assay [19] concerns the target Beta-2 adrenergic receptor (Homo sapiens) (UniProt P07550). The experiment in a line: Adrenergic beta2 receptor (ADRB2) small molecule agonists, cell-based qHTS assay (AID 1963593).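 Further: CHO cells stably overexpressing human ADRB2.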 A digest of the protocol: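 CHO cells stably over-expressing ADRB2 were plated overnight at 37C, then dosed with compounds plus a stimulation mix containing 100uM IBMX and 25uM Ro-20-1724 for 0.5hr at room temperature. cAMP was measured by HTRF competition, 1hr.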

A short description of assay [20]: p53 small molecule agonists, cell-based qHTS assay: qHTS cell viability counter screen (AID 1963581). Further: nearly all actives have a fitted effect of over 45% in size. In outline: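 Compounds are pinned onto HCT-116 p53RE-bla cells and left 16 h at 37 C. Following the reporter FRET read, ATP is quantified by CellTiter-Glo luminescence after 30 min at room temperature.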

Structures are written as SMILES. Records with an inconclusive call do not appear. Activity calls are given as the source filed them. Unless noted, the call rests on the fitted dose curve.

Sequence of Beta-2 adrenergic receptor (Homo sapiens) (P07550 whole entry, looked up): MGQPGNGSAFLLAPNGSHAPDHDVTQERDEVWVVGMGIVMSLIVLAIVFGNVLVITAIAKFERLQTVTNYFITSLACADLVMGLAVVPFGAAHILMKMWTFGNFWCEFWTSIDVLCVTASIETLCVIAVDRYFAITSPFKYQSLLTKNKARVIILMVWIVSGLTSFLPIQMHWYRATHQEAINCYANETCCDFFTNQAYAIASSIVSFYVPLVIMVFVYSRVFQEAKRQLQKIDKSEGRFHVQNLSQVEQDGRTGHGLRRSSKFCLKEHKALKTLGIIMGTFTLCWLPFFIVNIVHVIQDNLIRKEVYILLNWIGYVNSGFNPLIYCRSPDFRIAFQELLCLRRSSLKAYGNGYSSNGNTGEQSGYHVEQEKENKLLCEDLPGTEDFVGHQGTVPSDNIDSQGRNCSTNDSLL
Sequence of KiSS-1 receptor (Homo sapiens) (Q969F8 whole entry, looked up): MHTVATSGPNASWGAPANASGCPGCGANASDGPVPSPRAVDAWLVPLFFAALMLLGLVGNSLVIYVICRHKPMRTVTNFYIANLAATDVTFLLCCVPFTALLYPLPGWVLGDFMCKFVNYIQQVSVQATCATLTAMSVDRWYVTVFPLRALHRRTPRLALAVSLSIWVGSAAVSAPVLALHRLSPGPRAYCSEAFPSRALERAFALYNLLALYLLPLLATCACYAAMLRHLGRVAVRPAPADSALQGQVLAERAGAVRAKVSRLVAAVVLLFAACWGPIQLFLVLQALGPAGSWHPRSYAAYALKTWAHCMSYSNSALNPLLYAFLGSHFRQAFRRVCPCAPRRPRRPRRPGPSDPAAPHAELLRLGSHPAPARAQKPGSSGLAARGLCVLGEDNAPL
Sequence of Gonadotropin-releasing hormone receptor (Homo sapiens) (P30968 whole entry, looked up): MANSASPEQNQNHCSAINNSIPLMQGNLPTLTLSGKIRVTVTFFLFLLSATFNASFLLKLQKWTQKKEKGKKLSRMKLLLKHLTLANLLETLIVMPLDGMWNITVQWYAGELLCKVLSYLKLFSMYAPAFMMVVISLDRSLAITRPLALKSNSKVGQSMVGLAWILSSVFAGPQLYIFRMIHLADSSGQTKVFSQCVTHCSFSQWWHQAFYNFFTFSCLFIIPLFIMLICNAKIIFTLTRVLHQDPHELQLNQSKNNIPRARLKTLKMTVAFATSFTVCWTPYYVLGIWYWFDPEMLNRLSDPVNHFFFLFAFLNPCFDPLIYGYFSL
Sequence of Muscarinic acetylcholine receptor M1 (Homo sapiens) (P11229 whole entry, looked up): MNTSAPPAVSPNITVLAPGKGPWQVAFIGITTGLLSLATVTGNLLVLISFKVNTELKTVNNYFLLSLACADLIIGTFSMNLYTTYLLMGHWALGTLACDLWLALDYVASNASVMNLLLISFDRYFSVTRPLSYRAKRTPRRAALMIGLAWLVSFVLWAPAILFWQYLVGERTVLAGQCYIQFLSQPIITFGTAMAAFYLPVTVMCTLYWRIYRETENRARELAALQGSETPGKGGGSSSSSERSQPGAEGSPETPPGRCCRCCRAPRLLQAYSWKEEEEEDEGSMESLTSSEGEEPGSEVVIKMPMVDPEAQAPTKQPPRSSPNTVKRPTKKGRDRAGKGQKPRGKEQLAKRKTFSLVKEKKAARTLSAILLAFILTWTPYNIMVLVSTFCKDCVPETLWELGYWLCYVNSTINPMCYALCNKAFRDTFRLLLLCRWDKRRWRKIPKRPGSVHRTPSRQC
Sequence of D(2) dopamine receptor (Homo sapiens) (P14416 whole entry, looked up): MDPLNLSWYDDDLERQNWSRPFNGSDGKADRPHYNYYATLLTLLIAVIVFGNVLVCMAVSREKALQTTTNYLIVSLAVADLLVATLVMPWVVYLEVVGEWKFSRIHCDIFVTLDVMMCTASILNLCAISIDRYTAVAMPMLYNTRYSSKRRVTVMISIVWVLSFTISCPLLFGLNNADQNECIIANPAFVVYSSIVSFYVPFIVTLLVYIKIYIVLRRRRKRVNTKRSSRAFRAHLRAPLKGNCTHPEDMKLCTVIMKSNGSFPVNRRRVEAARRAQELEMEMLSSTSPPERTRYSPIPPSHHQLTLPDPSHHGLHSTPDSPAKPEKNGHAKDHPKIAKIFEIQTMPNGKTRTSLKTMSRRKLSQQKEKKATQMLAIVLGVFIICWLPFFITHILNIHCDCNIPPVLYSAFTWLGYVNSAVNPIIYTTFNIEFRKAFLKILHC
Sequence of 5-hydroxytryptamine receptor 2A (Homo sapiens) (P28223 whole entry, looked up): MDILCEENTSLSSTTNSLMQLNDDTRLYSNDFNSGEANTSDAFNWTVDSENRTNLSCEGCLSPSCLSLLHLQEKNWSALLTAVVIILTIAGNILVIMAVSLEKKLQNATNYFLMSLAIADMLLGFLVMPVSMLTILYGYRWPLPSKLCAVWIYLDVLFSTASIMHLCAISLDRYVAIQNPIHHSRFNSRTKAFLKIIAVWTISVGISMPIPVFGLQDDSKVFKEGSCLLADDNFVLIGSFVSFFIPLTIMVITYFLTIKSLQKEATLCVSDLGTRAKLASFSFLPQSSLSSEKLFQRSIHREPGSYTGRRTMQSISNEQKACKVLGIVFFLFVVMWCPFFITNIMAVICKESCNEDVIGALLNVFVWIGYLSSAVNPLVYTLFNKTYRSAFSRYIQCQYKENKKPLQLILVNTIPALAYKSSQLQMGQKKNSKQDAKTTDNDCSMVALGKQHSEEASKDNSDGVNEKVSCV

Take `CC/C(C)=N\O[Si](C)(O/N=C(\C)CC)O/N=C(\C)CC`: the Potency entry in [1], in [2], in assay [3], in assay [4], in assay [5] and in [6] was “inactive” throughout. For the same compound, the Potency result in assay [7], in assay [8], in assay [9], in assay [10], in assay [12] and in [13] was “inactive” in each case. The Potency result in assay [14], in assay [15], in assay [16] and in [17] was “inactive” throughout. The Potency in assay [11] was 3.39 µM (active).

For the compound `CCc1c2c(nc3ccc(OC(=O)N4CCC(N5CCCCC5)CC4)cc13)-c1cc3c(c(=O)n1C2)COC(=O)[C@]3(O)CC`, the Potency entry in assay [1], in assay [2], in assay [3], in assay [4], in assay [5] and in assay [7] was “inactive” each time. Further, the Potency entry in assay [13], in assay [15], in [16] and in [17] was “inactive” in each case. Moreover, the Potency is 0.0178 µM (active) in assay [6], 1.26 µM (active) in [8] and 5 µM (active) in [9].

In the case of `CCCNC(C)C(=O)Nc1c(C)csc1C(=O)OC` (configuration not stated), the Potency entry in [1], in assay [2], in assay [3], in assay [4], in assay [5] and in [6] was “inactive” each time. Moreover, the Potency entry in assay [7], in assay [8], in [9], in [18], in assay [10] and in assay [11] was “inactive” throughout. Moreover, the Potency result in assay [12], in assay [13], in [15], in assay [19], in [16] and in assay [17] was “inactive” each time.

On to `O=S(=O)(Oc1ccc(Cl)cc1)c1ccccc1`, for which the Potency entry in [1], in [2], in assay [3], in assay [4], in [5] and in [6] was “inactive” each time. In addition, the Potency entry in assay [7], in assay [8], in [18], in [10], in [12] and in assay [13] was “inactive” each time. Besides, the Potency entry in [14], in assay [15], in assay [16] and in assay [17] was “inactive” each time. The Potency in assay [11] is 11.9 µM (active).

As for `CCCC(C)CC` (configuration not stated), the Potency result in [1], in [2], in assay [3], in assay [4], in assay [5] and in assay [6] was “inactive” throughout. The Potency result in [7], in [9], in [18], in [10], in assay [11] and in assay [12] was “inactive” each time. The Potency entry in [13], in [14], in assay [15], in [16] and in assay [17] was “inactive” in each case.

Consider `CSC(=O)c1cccc2nnsc12`, for which the Potency result in assay [1], in [2], in assay [3], in assay [4], in assay [5] and in assay [6] was “inactive” throughout. In addition, the Potency entry in assay [7], in assay [8], in assay [9], in assay [10], in assay [11] and in [12] was “inactive” throughout. Moreover, the Potency entry in [13], in assay [15] and in assay [17] was “inactive” throughout.

For the compound `CCOC(=O)C1=C(C)NC(C)=C(C(=O)OCC)C1c1ccccc1/C=C/C(=O)OC(C)(C)C`, the Potency in assay [1] is 18.8 µM (active); in assay [6], 19.9 µM (active). Besides, the Potency entry in assay [2], in [3], in assay [4], in assay [5], in assay [7] and in [8] was “inactive” in each case. Further, the Potency entry in [15], in [16] and in [17] was “inactive” throughout.

Turning to `CC(=O)/C=C/C=C1/C2CCC(C2)C1(C)C` (configuration not stated), the Potency result in [1], in [2], in assay [3], in [4], in assay [5] and in [6] was “inactive” throughout. The Potency entry in assay [8], in [20], in [9], in [18], in assay [10] and in [11] was “inactive” in each case. Besides, the Potency result in [12], in assay [13], in assay [14], in assay [15], in assay [19] and in [16] was “inactive” each time. In assay [17], the Potency result was “inactive”.
